The values below come from PubChem BioAssay (NCATS).

Values joined by “and” are separate entries in the source; they are usually repeats but may differ in a detail not shown here. Identical values can stand only once. Inconclusive results are not listed. Unmarked numbers belong to inactive results. Active and inactive are the calls of the source. The call rests on the fitted dose curve; in most records, active means well fitted curve in the direction sought with a large enough effect; inconclusive means small, poorly fitted or top-dose-only effect, or another doubt; inactive means no such curve, though single readings can be large; an effect the other way counts as inactive or inconclusive.

The nature of assay [1]: Quantitative highthroughput screen to assess conditional lethalithy of NOMO1 cells grown in RPMI1640 with untreated serum (RPMI+s) (AID 1963876).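 Further: 100% = DMSO wells and 0% = empty wells without cells; nearly all actives have a fitted effect of over 35% in size.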 The note with it: NOMO1 AML cells in RPMI+serum, CellTiter-Glo viability, 48 h; series mostly up to 45.8 µM. A digest of the protocol: (§1)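 Each medium arm—HPLM with 10% dialyzed FBS, or RPMI1640 with 5 mM glucose and 10% untreated or dialyzed FBS—was screened against an 11-point, 3-fold compound titration for 48 h at 37 °C, with CellTiter-Glo luminescence as endpoint.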
A general note: Cellular ATP, detected with luciferase, serves as a proxy for viable cell number.

Assay [2] can be described thus: Quantitative highthroughput screen to assess conditional lethalithy of NOMO1 cells grown in RPMI1640 with dialyzed fetal bovine serum (RPMI+ds) (AID 1963877).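 Further: 100% = DMSO control wells and 0% = empty wells; nearly all actives have a fitted effect of over 30% in size.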 The note with it: NOMO1 in RPMI+dialyzed FBS viability, ATP luminescence, 48 h; series mostly up to 45.8 µM. A digest of the protocol:
as §1

Assay [3] is described as follows: Quantitative highthroughput screen to assess conditional lethalithy of NOMO1 cells grown in Human Plasma-Like Medium with dialyzed fetal bovine serum (HPLM+ds) (AID 1963878).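 Further: 100% = DMSO wells and 0% = empty wells on each plate; nearly all actives have a fitted effect of over 35% in size.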 As to conditions: NOMO1 AML cells in HPLM+ds, CellTiter-Glo viability, 48 h; series mostly up to 45.8 µM. A digest of the protocol:
as §1

Assay [4] is described as follows: Quantitative highthroughput screen to assess conditional lethalithy of P12 Ichikawa cells grown in Human Plasma-Like Medium with dialyzed fetal bovine serum (HPLM+ds) (AID 1963879). Further: nearly all actives have a fitted effect of over 35% in size. The note with it: ATP luminescence, 48 h; Potency: viability; series mostly up to 45.8 µM. The method in brief: as §1
A short description of assay [5]: Quantitative highthroughput screen to assess conditional lethalithy of P12 Ichikawa cells grown in RPMI1640 with dialyzed fetal bovine serum (RPMI+ds) (AID 1963880).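 Further: 100% = DMSO wells and 0% = empty wells on each plate; nearly all actives have a fitted effect of over 35% in size.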 As to conditions: ATP luminescence, 48 h; Potency: P12-Ichikawa viability; series mostly up to 45.8 µM. A digest of the protocol:
as §1

A short description of assay [6]: Quantitative highthroughput screen to assess conditional lethalithy of P12 Ichikawa cells grown in RPMI1640 with untreated serum (RPMI+s) (AID 1963881). The note with it: ATP luminescence, 48 h; Potency: viability; series mostly up to 45.8 µM. A digest of the protocol: as §1
Assay [7] in a line: Quantitative highthroughput screen to assess conditional lethalithy of SEM cells grown in Human Plasma-Like Medium with dialyzed fetal bovine serum (HPLM+ds) (AID 1963882). Further: nearly all actives have a fitted effect of over 35% in size. Further: potency means the concentration at half of the fitted maximal effect. As to conditions: SEM B-ALL cells in HPLM+ds, CellTiter-Glo viability, 48 h; series mostly up to 45.8 µM. A digest of the protocol: as §1
Assay [8] is described as follows: Quantitative highthroughput screen to assess conditional lethalithy of SEM cells grown in RPMI1640 with dialyzed fetal bovine serum (RPMI+ds) (AID 1963884). Further: nearly all actives have a fitted effect of over 35% in size. Further: potency means the concentration at half of the fitted maximal effect.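 On viability: 100% = DMSO control wells and 0% = empty wells without cells.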 As to conditions: SEM B-ALL cells, RPMI+dialyzed FBS, CellTiter-Glo viability, 48 h; series mostly up to 45.8 µM. The method in brief:
as §1

The nature of assay [9]: Cellular viability qHTS for adrenocortical cancer (ACC) cell line SW-13 (AID 1963989).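 Further: cells grown in serum-free medium with ITS supplement; on the % scale 0 is the no-effect control and ±100 the full control effect; nearly all actives have a fitted effect of over 65% in size.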 As to conditions: SW-13 ACC cells viability, CellTiter-Glo, 48 h; activity (max response): hits give low values. The method in brief:
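48 h treatment, SW-13 in ITS/DMEM serum-free; doses up to 46 uM; readout CellTiter-Glo luminescence; curve fit four-parameter logistic.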
(In general: In qHTS, concentration-response curves come from the screen itself.)

Assay [10] is described as follows: Cellular viability qHTS for adrenocortical cancer (ACC) cell line NCI-H295R (AID 1963990).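 Further: 0% = DMSO only wells and -100% = full killing with cytotoxic reference compound; nearly all actives have a fitted effect of over 60% in size.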 The note with it: CellTiter-Glo ATP luminescence, 48 h; series mostly up to 46.1 µM. A digest of the protocol: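 Compound titrations (up to 46 uM final) are applied to NCI-H295R cultures for 48 h at 37C. Viable cell number is estimated by CellTiter-Glo signal, normalised to DMSO and doxorubicin controls.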

Assay [11] can be described thus: Quantitative highthroughput screen to assess conditional lethalithy of SEM cells grown in RPMI1640 with unreated serum (RPMI+s) (AID 1963883). Further: nearly all actives have a fitted effect of over 35% in size. Further: potency means the concentration at half of the fitted maximal effect.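 On viability: 100% = DMSO wells and 0% = empty wells without cells.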 The note with it: SEM B-ALL cells, CellTiter-Glo viability, 48 h; series mostly up to 45.8 µM. The method in brief:
as §1

Take `CS(=O)(=O)c1ccc(C(=O)Nc2ccc(Cl)c(-c3ccccn3)c2)c(Cl)c1`: the Potency result in assay [1], in [2], in assay [3], in [4], in assay [5] and in assay [6] was “inactive” in each case. The Potency entry in [7], in assay [8] and in assay [10] was “inactive” in each case. Besides, the activity (max response) in assay [9] was -0.792%.
On to `Cn1cc(-c2ccc3nnc(Sc4ccc5ncccc5c4)n3n2)cn1`, for which the Potency result in assay [1], in assay [2], in assay [3], in [4], in assay [5] and in assay [6] was “inactive” throughout. Also, the Potency result in [7], in assay [11], in [8] and in assay [10] was “inactive” in each case. Further, the activity (max response) in assay [9] is -4.92%.
For `COc1cccc(Nc2c(C(N)=O)cnc3c(C)cc(S(=O)(=O)c4cccc(C(=O)N(C)C)c4)cc23)c1`, the Potency entry in assay [1], in assay [2], in assay [3], in assay [4], in assay [5] and in [6] was “inactive” throughout. Also, the Potency entry in [7], in [11], in [8] and in assay [10] was “inactive” each time. Also, the activity (max response) in [9] was 11.8%.
Consider `O=C(NC1CCOCC1)c1ccc(-c2cc(-c3cn[nH]c3-c3ccccn3)ccn2)cc1`, for which the Potency result in assay [1], in assay [2], in assay [3], in assay [4], in [5] and in [6] was “inactive” throughout. Besides, the Potency result in assay [7], in assay [11] and in [10] was “inactive” in each case. In addition, in [9], the activity (max response) was 6.28%.
`CN(CCOc1ccc(CC2SC(=O)NC2=O)cc1)c1ccccn1` (configuration not stated): the Potency result in [1], in assay [2], in [3], in assay [4], in assay [5] and in assay [6] was “inactive” throughout. Also, the Potency result in assay [7], in assay [11], in [8] and in assay [10] was “inactive” throughout.
As for `Cc1cc(-c2nnc3n2CCCCC3)c(C)n1-c1ccccc1`, the Potency entry in assay [1], in assay [2], in [3], in [4], in assay [5] and in [6] was “inactive” each time. Further, the Potency result in assay [7] and in assay [8] was “inactive” in each case.
As for `O=C1C[C@@H](c2ccc(O)cc2)Oc2cc(O)cc(O)c21`, the Potency entry in [1], in [2], in [3], in [4], in assay [5] and in assay [6] was “inactive” in each case. Besides, the Potency entry in [7], in assay [11], in [8] and in [10] was “inactive” throughout. In addition, the activity (max response) in assay [9] is -16.9%.
For `Oc1ccc(C2CNCCc3c2cc(O)c(O)c3Cl)cc1` (configuration not stated), the Potency result in [1], in assay [2], in [3], in [4], in [5] and in assay [6] was “inactive” each time. Further, the Potency entry in assay [7], in assay [11], in assay [8] and in [10] was “inactive” each time. Moreover, in assay [9], the activity (max response) is 2.44% and 14.8%.
For `O=c1ccn([C@@H]2O[C@H](CO)[C@H](O)[C@@H]2F)c(=O)[nH]1`, the Potency result in assay [1], in assay [2], in assay [3], in assay [4], in [5] and in assay [6] was “inactive” in each case. Besides, the Potency result in assay [7], in assay [11], in assay [8] and in [10] was “inactive” throughout. Besides, in assay [9], the activity (max response) is -7.29%.
Take `CC(=O)O[C@H]1C[C@@H]2CC[C@H]3[C@H]4C[C@H]([N+]5(C)CCCCC5)[C@@H](OC(C)=O)[C@@]4(C)CC[C@@H]3[C@@]2(C)C[C@H]1[N+]1(C)CCCCC1`: the Potency result in assay [1], in assay [2], in assay [3], in [4], in [5] and in assay [6] was “inactive” each time. For the same compound, the Potency result in assay [7], in assay [11], in assay [8] and in assay [10] was “inactive” each time. Also, the activity (max response) in assay [9] was 7.56%.
`Cc1cc(O)c2c(c1)C(=O)c1cc(O)cc(O)c1C2=O`: the Potency entry in [1], in assay [2], in assay [3], in assay [4], in assay [5] and in assay [6] was “inactive” in each case. The Potency result in assay [7], in [11], in [8] and in assay [10] was “inactive” each time. Moreover, the activity (max response) in assay [9] was -8.42%.
`Cn1cc(-c2ccc3ncc(Cc4ccc5ncccc5c4)n3n2)cn1`: the Potency result in assay [1], in assay [2], in assay [3], in [4], in [5] and in [6] was “inactive” throughout. The Potency result in assay [10] is “inactive”. Moreover, the Potency in [7] is 8.33 µM (active); in assay [11], 9.35 µM (active); in assay [8] it was 10.5 µM (active). Moreover, the activity (max response) in assay [9] is 2.95%.
For `Nc1ccc(S(=O)(=O)Nc2ccnn2-c2ccccc2)cc1`, the Potency result in [1], in assay [2], in assay [3], in assay [4], in [5] and in assay [6] was “inactive” each time. In addition, the Potency entry in [7], in [11], in assay [8] and in assay [10] was “inactive” in each case. In addition, the activity (max response) in [9] is 3.92%.
As for `CC1=C(CC(=O)O)c2cc(F)ccc2C1=Cc1ccc(S(C)=O)cc1` (configuration not stated), the Potency result in [1], in [2], in [3], in [4], in assay [5] and in [6] was “inactive” in each case. The Potency entry in assay [7], in [11] and in assay [10] was “inactive” each time. Further, the activity (max response) in assay [9] was 10.2%.
Regarding `OC1CCC(Nc2ncc3nc(Nc4c(F)cc(F)cc4F)n([C@@H]4CCOC4)c3n2)CC1` (some centres not stated), the Potency result in [1], in [2], in [3], in assay [4], in [5] and in assay [6] was “inactive” each time. Further, the Potency entry in assay [7], in [8] and in [10] was “inactive” throughout.
Turning to `Clc1cccc(-n2nnnc2NCc2ccccc2Oc2ccccn2)c1Cl`, the Potency entry in [1], in assay [2], in assay [3], in assay [4], in assay [5] and in assay [6] was “inactive” in each case. Also, the Potency entry in assay [7], in assay [11], in assay [8] and in assay [10] was “inactive” in each case.
For the compound `COc1ccnc(CS(=O)c2nc3ccc(OC(F)F)cc3[nH]2)c1OC` (configuration not stated), the Potency result in assay [1], in [2], in assay [3], in assay [4], in assay [5] and in [6] was “inactive” throughout. Further, the Potency entry in assay [7], in assay [11], in assay [8] and in assay [10] was “inactive” throughout. The activity (max response) in assay [9] was -15.5% and -5.64%.
For `O=C1CCc2cc(OCCCCc3nnnn3C3CCCCC3)ccc2N1`, the Potency entry in assay [1], in assay [2], in assay [3], in assay [4], in assay [5] and in [6] was “inactive” throughout. The Potency result in assay [7], in [11], in [8] and in assay [10] was “inactive” throughout.
